Laboratory results from PubChem BioAssay AID1851 (National Center for Advancing Translational Sciences (NCATS), 2009).
Several values for one entry are separate records, joined by “and”; a condition that tells them apart may be missing. Identical values can stand only once. Screen size: about 16,000 compounds; about 5,700 (36%) were called active. About 24% were inconclusive and are not listed. Calls come from the whole dose curve; as a rule, active = well fitted curve in the direction sought with a large enough effect; inconclusive = small, poorly fitted or top-dose-only effect, or effect the other way; inactive = no such curve, though single readings can be large or run the other way. Some of the results follow.

target: Cytochrome P450 1A2 (Homo sapiens) (UniProt P05177); assay: Cytochrome panel assay with activity outcomes; settings: recombinant CYP, pro-luciferin dealkylation, luminescence, p450-cyp1a2; series mostly up to 57.1 µM
% is set by controls: 0 for no effect and ±100 for the full control effect.

Cytochrome P450 1A2 (Homo sapiens), sequence (P05177 whole entry, looked up): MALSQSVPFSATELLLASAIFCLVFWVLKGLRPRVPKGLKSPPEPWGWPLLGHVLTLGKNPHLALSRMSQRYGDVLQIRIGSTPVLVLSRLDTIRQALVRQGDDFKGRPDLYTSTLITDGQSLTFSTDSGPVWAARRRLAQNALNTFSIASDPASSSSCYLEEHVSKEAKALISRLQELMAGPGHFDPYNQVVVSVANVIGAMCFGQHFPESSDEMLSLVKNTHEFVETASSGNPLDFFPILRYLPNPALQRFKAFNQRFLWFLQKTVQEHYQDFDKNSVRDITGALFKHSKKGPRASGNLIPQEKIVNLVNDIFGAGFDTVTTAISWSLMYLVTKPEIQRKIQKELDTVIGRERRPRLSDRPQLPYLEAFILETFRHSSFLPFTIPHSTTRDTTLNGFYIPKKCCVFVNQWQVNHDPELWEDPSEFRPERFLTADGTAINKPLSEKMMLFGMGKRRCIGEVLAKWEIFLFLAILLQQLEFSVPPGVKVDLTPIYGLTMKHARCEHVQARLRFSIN

AC50, active:
COC(=O)c1c(C)oc2ccc(N(C(=O)c3ccncc3)S(=O)(=O)c3ccccc3)cc12 11200 nM, Cc1cc(C)cc(Oc2coc3cc(OC(=O)c4cccs4)ccc3c2=O)c1 2000 nM, CN(Cc1ccco1)c1nc(-c2cccnc2)nc2ccccc12 316 nM, CN(Cc1ccccc1)c1nc(-c2ccc([N+](=O)[O-])cc2)nc2ccccc12 1580 nM, CN(Cc1ccco1)c1nc(-c2ccc3c(c2)OCO3)nc2ccccc12 501 nM, CN(C)c1ccc(-c2nc(N(C)Cc3ccco3)c3ccccc3n2)cc1 631 nM, CN(Cc1ccco1)c1nc(-c2ccoc2)nc2ccccc12 398 nM, Cc1ccc2[nH]c3c(N4CCc5ccccc5C4)ncnc3c2c1 1580 nM, CCOc1ccc2c(c1)nc(SCC(=O)c1ccc(Br)s1)n2C 2240 nM, COc1ccc2c(c1)nc(SCC(=O)c1ccc(Br)s1)n2C 7940 nM, CCC/C=C(\CCC)C(NC(=O)c1cccs1)c1ccc(C(=O)OC)cc1 (stereo not given) 5010 nM, CCC/C=C(\CCC)C(NS(=O)(=O)c1cccs1)c1ccc(C(=O)OC)cc1 (stereo not given) 12600 nM, CCC/C=C(\CCC)C(NC(=O)OCC(C)C)c1ccc(C(=O)OC)cc1 (stereo not given) 15800 nM, Cc1nc(SCC(=O)c2ccc(Cl)s2)c2oc3ccccc3c2n1 141 nM, Cc1ccc2nc(SCc3nc4c(cnn4-c4ccccc4)c(=O)[nH]3)[nH]c2c1 12600 nM, COC(=O)c1ccccc1NC(=O)c1ccc(COc2ccc(C)c(C)c2)o1 2820 nM, CCC(=O)N(C)/C=C1\Sc2ccccc2C1=O 3160 nM, Clc1ccccc1CSc1nnc(/C=C/c2ccccc2)o1 1260 nM, N#C/C(=C\c1ccccc1)c1nc2ncccc2[nH]1 1260 nM, CCCCCCC/C=C\CCCCCCCCC(=O)O 31600 nM, Cc1nc(NS(=O)(=O)c2ccccc2C)c2c3c(sc2n1)CCC3 3160 nM, C/C(=N\NC(N)=S)c1ccc[nH]1 3160 nM, Cc1cccc(NC(=S)NC(=O)CCc2ccccc2)c1 6310 nM, N#CC(c1ccc(Cl)cc1)c1nc2ccccc2nc1C(F)(F)F (stereo not given) 1580 nM, O=C(Nc1cc(Sc2ccccn2)cc([N+](=O)[O-])c1)c1ccc(Cl)cc1 2510 nM, COCCNc1nc(-c2ccc(C(=O)N(C)C)cc2)nc2ccccc12 20000 nM, COc1ccccc1-c1nnc(NC(C)=O)s1 1260 nM, Cc1nc(SCC(=O)Nc2ccc3c(c2)OCCO3)c2oc3ccccc3c2n1 1000 nM, COc1cccc2c(=O)c(C(=O)NCc3cccs3)c[nH]c12 631 nM, Clc1ccc(CO[C@@H](Cn2ccnc2)c2ccc(Cl)cc2Cl)cc1 100 nM, COc1cnc(-c2ccccc2)nc1Oc1cccc(C)c1 3160 nM

AC50, inactive:
C[C@H](CCC(=O)NCC(=O)O)[C@H]1CC[C@H]2[C@H]3[C@@H](C[C@@H](O)[C@]12C)[C@]1(C)CC[C@H](O)C[C@@H]1C[C@@H]3O, O[C@@](CCN1CCCCC1)(c1ccccc1)C1CCCCC1, CCNC(=S)N1CCC(NC(=O)C2CCCCC2)CC1, Cc1ccc(C)c2sc(NC(=O)c3ccc(N4CCCCC4)c([N+](=O)[O-])c3)nc12, CC1CC(=O)c2cnc(N)nc2C1 (stereo not given), Oc1c(CN2CCOCC2)cc(-c2ccccc2)cc1CN1CCOCC1, CCOc1ccccc1Oc1c(C)oc2cc(OC(=O)c3ccco3)ccc2c1=O, COc1cc(C(=O)OCC(=O)Nc2cc(C)on2)cc(OC)c1OC, O=C(CSc1ccccc1C(=O)O)NCc1ccco1, CC(=O)OCC1=C(C(=O)O)N2C(=O)[C@@H](NC(=O)CSc3ccncc3)[C@@H]2SC1, Cc1ccccc1C1C(C#N)=C2N=C(N)c3c(sc4c3CCCCC4)N2C2=C1C(=O)CC(C)(C)C2 (stereo not given), FC(F)(F)c1ccc(/C=N/N2CCN(Cc3cccc4ccccc34)CC2)cc1, O=C(c1cccc(F)c1)N1CCC2(CC1)CCN(c1ccc(-c3ccccc3)cc1)CC2, O=C(Cc1ccccc1[N+](=O)[O-])NCc1ccccc1Cl, CC(=O)O[C@@H](C)C[N+](C)(C)C, O=c1c(C=Nc2ccc(Oc3ccccc3)cc2)c[nH]n1-c1cccc(Cl)n1, CCn1nccc1C(=O)Nc1nc2ccccc2n1CCN1CCCCC1, CCOC(=O)N1CCC(NC(=O)C2CCN(S(=O)(=O)N3CCCC3)CC2)CC1, CCOc1ccc(-n2c(=O)[nH]cc(C(=O)N3CCCc4ccccc43)c2=O)cc1, COC(=O)[C@@]1(Cc2ccccc2)[C@@H]2C(=CC(=O)[C@H]2CC(=O)C(=O)N(C)C)CN1C(=O)c1ccccc1, O=c1ccn([C@@H]2O[C@@H](COP(=O)(O)OP(=O)(O)O)[C@H](O)[C@@H]2O)c(=O)[nH]1, O=[N+]([O-])c1ccc(N2CCC(=NOCc3ccc(Cl)cc3)CC2)cc1

activity, negative = inhibition, inactive:
O=C(O)[C@@H]1[C@@H](C(=O)Nc2ncccn2)[C@@H]2C=C[C@@H]1O2 -13.2% [at 2.29 µM], Cc1n[nH]c(=O)[nH]c1=O -6.49% [at 25.6 µM], CN1CCCN(C)C1c1cc([N+](=O)[O-])ccc1O -14.3% [at 11.4 µM], O=C(O)c1cccc(OCCO)c1 -14.7% [at 11.4 µM], NC(N)=NC(N)=Nc1ccc(S(N)(=O)=O)cc1 -9.8% [at 11.4 µM], C/C=C\C1=C(CO)[C@H](O)[C@H]2O[C@H]2[C@H]1O -3.7% [at 11.4 µM], Cc1cc2c(nc1C)CCCN2C[C@H](O)CN1CCCc2nc(-c3ccc(Br)cc3)ccc21 3.9% [at 11.4 µM] and 2.86% [at 11.4 µM]
